Rows were chosen to be rich in hits. Some 19% of all compounds tested hit in one or more screens of this group.
ELG1 repair inh = qHTS screen for small molecules that inhibit ELG1-dependent DNA repair in human embryonic kidney (HEK293T) cells expressing luciferase-tagged ELG1; Potency, µM (top dose mostly 46.1 µM), without a hit: at the top dose activity change, negative = inhibition, usual class: inhibitors; HEK293T ELG1-luciferase reporter, luminescence, 16 h; DNA damage induced by 5-fluorouridine; 2.3% of 330,000 active; AID 504467, 2011; also: potency is read from the fitted curve at half-maximal effect; nearly all actives have a fitted effect of over 55% in size
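Luminescence from the luciferase reporter, measured 30 min after ONE-Glo reagent at room temperature, was the read-out. Beforehand, 2,000 cells per well were exposed for 16 hr at 37 °C to 5-fluorouridine together with compound or vehicle.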
HT1080 IDH1KD tx = qHTS for induction of synthetic lethality in tumor cells producing 2HG: qHTS for the HT-1080-IDH1KD cell line | HT-1080 IDH1 knockdown viability, ATP luminescence, 48 h | Potency, µM (top dose mostly 46.1 µM), without a hit: at the top dose activity, negative = toxicity, hits mostly cytotoxic | 2% of 360,000 active;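 also: potency is read from the fitted curve at half-maximal effect; 0% = DMSO wells and -100% = cell-free medium wells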
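HT-1080-IDH1KD cells (IDH1 knocked down), 750/well in RPMI with 5% FBS, treated with compound 48 h at 37 degrees C. Viability by CellTiter-Glo luminescence, normalised to DMSO and no-cell wells; concentration-response curves classed.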
IL-1B inflam inh = qHTS for Inhibitors of Inflammasome Signaling: IL-1-beta AlphaLISA Primary Screen; 4.7% of 360,000 active; activity change, % at 57.5 µM; THP-1 LPS/ATP IL-1B secretion, AlphaLISA, 16 h; stronger effect = lower value; AID 743279, 2014; in the data active = activity change below about -50%; inconclusive = mostly about -30% to -49%
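THP-1 cells pretreated 1 hr with compounds (up to 57.5 uM final), then stimulated with LPS (250 ng/mL final) plus ATP (1.25 mM final); secreted IL-1B measured by AlphaLISA after 16 hr, decreased signal indicating inhibition.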
DT40 TDP1 no CPT = qHTS for Inhibitors of human tyrosyl-DNA phosphodiesterase 1 (TDP1): qHTS in cells in absence of CPT. DT40 Tdp1-/- hTDP1 cells, no CPT, ATP luminescence, 48 h. Potency, µM (titrated, usually from 46.2 µM), inactives show at the top dose activity change, negative = growth inhibition, hits mostly inhibitors. 15% of 420,000 active. AID 686978, 2013; also: potency is read from the fitted curve at half-maximal effect; nearly all actives have a fitted effect of over 55% in size
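Readout: luminescence from CellTiter-Glo after 30 min in the dark at RT. Cells: DT40 Tdp1-/- with stable hTDP1, 400/well. Exposure: compounds alone, ≥48 hr, 37 °C.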
DT40 TDP1 CPT = qHTS for Inhibitors of human tyrosyl-DNA phosphodiesterase 1 (TDP1): qHTS in cells in presence of CPT; Potency, µM (titrated, usually from 46.2 µM), for the others: at the highest dose activity change, negative = growth inhibition, most hits filed as inhibitors; chicken DT40 Tdp1-/-;hTDP1 cells + 20 nM CPT, ATP luminescence, 48 h; AID 686979, 2013; 12% of 420,000 active; also: potency is read from the fitted curve at half-maximal effect; nearly all actives have a fitted effect of over 55% in size
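Chicken DT40 Tdp1-/- cells stably complemented with human TDP1 were seeded at 400 cells/well in medium containing 20 nM camptothecin, exposed to pin-transferred compounds, and grown at 37 °C for at least 48 hr. Viability was read as ATP luminescence.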
HT1080NT lethal = qHTS for induction of synthetic lethality in tumor cells producing 2HG: qHTS for the HT-1080-NT fibrosarcoma cell line | HT-1080-NT fibrosarcoma viability, CellTiter-Glo ATP luminescence, 48 h | Potency, µM (doses to about 46.1 µM), for inactives: at the highest dose activity, negative = less viability, most hits filed as cytotoxic | 1.6% of 360,000 active | AID 686970, 2013;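 also: NT is the 2HG producing partner of a matched IDH1 knockdown line; potency is read from the fitted curve at half-maximal effect; 0% = DMSO-treated cells and -100% = media-only wells without cells; nearly all actives have a fitted effect of over 55% in size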
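Toxicity toward the 2HG-producing NT line was scored as %Activity, normalised to DMSO and no-cell wells, from CellTiter-Glo luminescence after 48 hours' treatment.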
* = called active by the depositor; i = inactive; ? = inconclusive; · = no result given. Unless noted, calls follow the shape of the dose curve; as a rule, active = well fitted curve in the direction sought with a large enough effect; inconclusive = small, poorly fitted or top-dose-only effect, or another doubt; inactive = no such curve, though single readings can be large; an effect the other way counts as inactive or inconclusive. Unless noted, % is scaled to controls: 0 for no effect and ±100 for the full control effect.

SMILES	ELG1 repair inh	HT1080 IDH1KD tx	IL-1B inflam inh	DT40 TDP1 no CPT	DT40 TDP1 CPT	HT1080NT lethal
CCCCC(=O)N1CCc2cc(OC)c(OC)cc2C1COc1ccc(C(=O)OCC)cc1 (centres undefined)	·	·	·	18.4µM*	?	·
CC(C)(C)c1cc(NC(=O)c2cc(F)c(F)c(F)c2F)no1	18.1%	-4.0%	35.2	?	29.1µM*	-10.6%
CCSc1nnc(NS(=O)(=O)c2ccc(OC)cc2)s1	13.5%	5.8%	16.1	4.7%	7.7%	4.9%
COc1ccc(NC2=NCC(Cc3ccc(Br)cc3)S2)cc1 (centres undefined)	?	20.6µM*	-90.7*	25.9µM*	?	?
CC(C)[C@H]1COCCS(=O)(=O)N1Cc1ccccc1-c1ccc(C(C)(C)C)cc1	-5.7%	-19.6%	-25.6	?	?	-22.4%
O=C(N/N=C\C=C\c1ccco1)C1COc2ccccc2O1 (centres undefined)	-3.7%	?	-18.5	10.3µM*	2.59µM*	?
CC(=O)C(=Cc1ccccc1)c1ccccc1	·	2.4%	7.2	-28.0%	?	2.4%
CN(c1ccccc1)S(=O)(=O)c1ccc(C(=O)NCc2ccccc2F)cc1	-29.4%	-8.3%	-28.9	?	?	-7.2%
O=c1c(N2CCc3ccccc3C2)csc2ccc(Br)cc12	·	·	·	?	23.1µM*	·
O=C(NCC(c1cccnc1)N1CCOCC1)C(=O)Nc1ccc(F)cc1 (centres undefined)	·	·	·	-13.4%	-0.8%	·
CCOC(=O)[C@]12CCC=C1N(CCC1=CCCCC1)C(=O)[C@H](CC(=O)NCC1CCCCC1)C2	·	?	0.0	?	23.1µM*	-11.1%
CC(C)(C)OC(=O)N[C@H]1C=C[C@@H](OC(=O)CC(=O)OCC(F)(F)F)C1	7.0%	3.0%	27.5	2.1%	-0.8%	1.9%
O=C(Cn1cc(SCc2ccccc2F)c2ccccc21)N1CCCCCC1	·	·	·	?	23.1µM*	·
c1ccc(C(c2ccccc2)c2noc(CN3CCN(C4CCCC4)CC3)n2)cc1	6.7%	-9.3%	-14.6	20.6µM*	?	-9.0%
COc1cccc(-c2ccc3ncnc(N(C)C)c3c2)c1	·	·	·	?	20.6µM*	·
CCOCCOc1nc2c(c(=O)n(C)c(=O)n2C)n1Cc1ccc(C)cc1	-12.4%	-0.5%	9.8	8.2µM*	?	-4.9%
CCOC(=O)N1CCN(Cc2nc3cc(NC(=O)CC)ccc3n2C)CC1	10.0%	10.0%	12.2	0.1%	11.5%	24.7%
COc1ccc(C(=O)NCC(c2ccco2)N2CCc3ccccc3C2)cc1 (centres undefined)	13.8%	2.9%	-14.8	?	?	0.6%
O=C(CN1C(=O)COc2ccc(S(=O)(=O)N3CCCC3)cc21)Nc1cccc(F)c1	21.3%	15.5%	-7.2	?	?	6.1%
Cc1sc2ncnc(NCC(c3ccco3)N(C)C)c2c1C (centres undefined)	?	7.2%	16.8	?	-20.9%	5.2%
Cc1ccc(-c2ocnc2C(=O)Nc2ccccc2C(=O)N2CCCC2)cc1	?	4.9%	-23.6	?	?	0.1%
COc1ccc(NC(=O)CSc2ccc(-c3sc(C)nc3C)nn2)cc1OC	?	20.9%	i	8.2µM*	?	16.8%
CCOC(=O)C1CCN(Cc2ccc(OCc3ccccc3)cc2)CC1	1.1%	6.7%	-1.1	-13.5%	-24.3%	-0.3%
Cc1cccc(CN2CCN(C3CN(Cc4cn(Cc5cccc(C(F)(F)F)c5)nn4)S(=O)(=O)C3)CC2)c1 (centres undefined)	·	-25.2%	-15.4	20.6µM*	?	-18.8%
CC1=NN(c2cccc(C(=O)O)c2)C(=O)/C1=C\C=C/c1ccccc1	?	?	-102.6*	1.3µM*	0.581µM*	?
SMILES	ELG1 repair inh	HT1080 IDH1KD tx	IL-1B inflam inh	DT40 TDP1 no CPT	DT40 TDP1 CPT	HT1080NT lethal
CCOc1cc(CNC2CCCC2)ccc1OCc1ccccc1Cl	0.0%	-15.5%	-88.5*	20.6µM*	13µM*	12.1%
O=C(NC(=S)Nc1ccccc1Br)c1ccco1	?	-1.1%	22.4	?	4.5%	-3.9%
O=S(=O)(c1ccc(Cl)c2ccccc12)N1CCCC1	3.4%	-13.3%	0.8	0.461µM*	-41.1%	-15.0%
CC1CCC2(CC1)NC(=O)N(CC(=O)NC1CCCCC1C)C2=O (centres undefined)	10.9%	-0.1%	-10.4	-65.7%	?	1.1%
COc1ccc(Cl)cc1NC(=O)c1ncn(-c2ccccc2)n1	·	·	·	?	-22.1%	·
COc1ccc(CNC(=O)Nc2cccc3ccccc23)cc1	-1.5%	-0.1%	6.2	1.1%	-12.6%	-1.8%
CNS(=O)(=O)c1cn(CC(=O)N2CCN(c3ccc(OC)cc3)CC2)cc1S(=O)(=O)NC	·	·	·	?	-21.0%	·
O=C(C1CCN(c2ncnc3c2nc2n3CCCCC2)CC1)N1CCN(c2ccccc2F)CC1	?	-24.4%	-8.0	20.6µM*	?	?
CCOC(=O)C1=CC[C@@H](c2ccccc2)N(S(=O)(=O)c2ccc(C)cc2)[C@H]1C=C(C)C	·	?	8.8	11.6µM*	16.4µM*	-20.7%
CCn1cc(C(=O)N[C@H](C(=O)NCCO)C(C)C)c(=O)c2cc3c(cc21)OCO3	1.4%	-2.9%	11.8	0.4%	1.9%	0.4%
COc1cc(-c2nn3c(-c4ccco4)nnc3s2)cc(OC)c1OC	-3.5%	·	·	·	·	·
CCN1CCN(c2nc(Nc3cccc(C)c3)nc(N)c2[N+](=O)[O-])CC1	?	-21.0%	?	18.4µM*	?	-14.9%

Source: PubChem BioAssay
